# The source made the active and inactive calls. Unless noted, no rule for the calls is given here.
# Assays:
# [1] = tested on: XIP peptide (Xip251-270) binding; assay: XIP fragment 251-270 binding compounds – biochemical, small-molecule microarray, fluorescence 635/667 nm, 0.1 µg/mL protein, primary screen (AID 1182); details: fluorescent protein binding, 635 nm, higher = more signal, called active from +8 up or from −8 down
# XIP peptide (Xip251-270) = assay: compounds binding XIP fragment 251-270 – biochemical, small-molecule microarray, fluorescence 635/667 nm, 0.5 µg/mL protein, primary screen (AID 1183); details: fluorescence 635 nm, higher = more signal
# [2] = blood-stage malaria parasite viability loss – strain 3D7, DAPI fluorescence, 100 nL, primary screen (AID 1184);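 also: parasites grown inside human red blood cells in medium with human serum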; details: P. falciparum 3D7 growth, 3 d, higher = more signal
# [3] = molecular target: Homeobox protein Hox-A13 (Mus musculus) (UniProt Q62424); assay: disruptors of Hoxa13 oligonucleotide interaction – biochemical, fluorescence polarization, labeled oligonucleotide, primary screen (AID 1185); details: Hoxa13:DNA binding, 15 min, higher = more signal, called active from +8 up or from −8 down
# [4] = blockers of DNA damage checkpoint Chk1 activation – imaging, HeLa, hydroxyurea, phospho-Chk1 antibody, percent positive cells, primary screen (AID 1186); details: hydroxyurea-induced phospho-Chk1 immunofluorescence imaging, higher = more signal
# [5] = blockers of DNA damage checkpoint Chk1 activation – imaging, HeLa, hydroxyurea, phospho-Chk1 nuclear intensity, primary screen (AID 1187); details: hydroxyurea-induced phospho-Chk1 immunofluorescence imaging, higher = more signal
# Sequence of Homeobox protein Hox-A13 (Mus musculus) (Q62424 whole entry, looked up): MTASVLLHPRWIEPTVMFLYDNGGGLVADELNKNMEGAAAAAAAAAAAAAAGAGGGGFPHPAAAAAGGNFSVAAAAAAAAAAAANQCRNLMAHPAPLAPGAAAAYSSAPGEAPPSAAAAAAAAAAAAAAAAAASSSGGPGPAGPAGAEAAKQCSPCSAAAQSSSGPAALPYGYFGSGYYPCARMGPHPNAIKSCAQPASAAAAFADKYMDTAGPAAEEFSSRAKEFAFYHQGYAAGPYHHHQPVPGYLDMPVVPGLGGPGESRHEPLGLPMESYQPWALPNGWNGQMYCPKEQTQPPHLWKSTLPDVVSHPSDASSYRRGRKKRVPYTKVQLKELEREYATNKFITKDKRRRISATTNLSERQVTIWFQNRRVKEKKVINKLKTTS
SMILES,composite z-score [1],composite z-score (XIP peptide (Xip251-270)),z-score [2],z-score [3],z-score [4],z-score [5]
C=C(COC)C(=O)CC[C@@H](OC(C)=O)c1cccc(OCCO)c1,0.309 (inactive),-0.0276,-0.988,-3.69 (inactive),0.367 (inactive),-0.113 (inactive)
CN(C)C(=O)[C@@]1(Cc2ccccc2)N=C(c2ccc(OCCCO)cc2)O[C@H]1c1ccccc1,1.66 (inactive),0.444,-1.58,-6.14 (inactive),-0.499 (inactive),-0.304 (inactive)
[N-]=[N+]=Nc1ccccc1C[C@]1(C(=O)O)COC(c2ccc(OCCCO)cc2)=N1,1.09 (inactive),0.907,-1.54,-4.69 (inactive),0.0118 (inactive),0.0756 (inactive)
NC(=O)NCC#Cc1ccc2c(c1)[C@]1(C(=O)N2)[C@H](C(=O)N2CCN(c3ncccn3)CC2)[C@H]2C(=O)O[C@H](c3ccccc3)[C@H](c3ccccc3)N2[C@@H]1c1ccc(O)cc1,-0.0728 (inactive),0.58,1.79,-1.83 (inactive),0.161 (inactive),0.359 (inactive)
CC(C)c1ccc(NN2C(C(O)c3ccc(F)cc3)C=CC3C(=O)N(c4ccccc4)C(=O)C32)cc1 (stereo unspecified),0.344 (inactive),0.774,-0.344,-1.93 (inactive),0.51 (inactive),0.374 (inactive)
C=CCNC(=O)[C@@H]1[C@H]2C(=O)O[C@H](c3ccccc3)[C@H](c3ccccc3)N2[C@H](c2ccc(OCCO)cc2)[C@@]12C(=O)N(C(=O)OCCOC)c1ccc(C#Cc3ccc(OC)cc3)cc12,0.448 (inactive),0.589,-2.07,-0.573 (inactive),0.0644 (inactive),0.22 (inactive)
CC[C@@H]1O[Si](C(C)C)(C(C)C)c2c1cc(-c1cc(C)c(OC)c(C)c1)nc2-c1ccc(Oc2ccccc2)cc1,-0.162 (inactive),-0.22,0.0977,-1.52 (inactive),-0.557 (inactive),-0.461 (inactive)
CO[C@H]1O[C@H](CO)[C@@H](OC(=O)Nc2ccc3c(c2)OCO3)[C@H](OC(=O)Nc2ccc3c(c2)OCO3)[C@@H]1OC(=O)Nc1ccc2c(c1)OCO2,1.12 (inactive),0.904,-2.31,-4.7 (inactive),-0.187 (inactive),-0.119 (inactive)
CC(C)NC(=O)[C@@]1(c2ccc([N+](=O)[O-])cc2)CC(=O)N(C2CCCCC2)[C@@H]1c1ccc(CO)cc1,1.15 (inactive),0.786,-0.385,-3.11 (inactive),0.127 (inactive),0.0865 (inactive)
CCCCC(CC)C(O)C1C=CC2C(=O)N(C)C(=O)C2N1Nc1ccccc1 (stereo unspecified),-0.12 (inactive),0.298,0.537,-4.08 (inactive),0.168 (inactive),-0.174 (inactive)
O=C1C2C=CC(C(O)c3cccc(O)c3)N(Nc3ccc([N+](=O)[O-])cc3)C2C(=O)N1c1ccccc1 (stereo unspecified),-0.232 (inactive),0.342,1.25,-3.9 (inactive),0.181 (inactive),-0.322 (inactive)
CC(C)N1C(=O)c2ccccc2[C@@H](C(=O)NCCN2CCOCC2)[C@@H]1c1ccc(CO)cc1,0.122 (inactive),0.0961,-0.22,-4.17 (inactive),-0.0809 (inactive),-0.264 (inactive)
Cc1ccc(N2C(=O)c3ccccc3[C@@H](C(=O)NCCCN(C)C)[C@@H]2c2ccc(CO)cc2)nc1,1.9 (inactive),0.148,-0.235,-2.34 (inactive),0.026 (inactive),-0.303 (inactive)
COCCOC(=O)N1C(=O)[C@@]2(c3ccccc31)[C@H](c1ccc(O)cc1)N1[C@H](c3ccccc3)[C@H](c3ccccc3)OC(=O)[C@H]1[C@@H]2C(=O)N1CCN(c2ncccn2)CC1,1.84 (inactive),0.787,-1.16,-2.14 (inactive),0.0666 (inactive),0.651 (inactive)
C=C(/C(=C/C[C@H](OC(=O)c1ccncc1)c1ccc(CO)o1)c1cnc2ccccc2c1)C(C)C,0.276 (inactive),0.647,-0.137,-5.42 (inactive),-0.282 (inactive),-0.39 (inactive)
C=CC[C@@H](OC(=O)Nc1ccc(OC)cc1)c1ccc(O)c(F)c1,1.29 (inactive),-1.1,0.765,-3.65 (inactive),0.0919 (inactive),0.0113 (inactive)
O=C(c1ccccc1)N1C(=O)[C@]2(Cc3ccccc31)N=C(c1ccc(OCCCO)cc1)O[C@@H]2c1ccccc1,0.409 (inactive),0.387,-1.87,-5.04 (inactive),0.546 (inactive),0.796 (inactive)
COc1ccc([Si](C)(C)[C@@H]2[C@@H](CC(=O)N3Cc4ccccc4C[C@H]3CO)O[C@]3(C(=O)N(Cc4ccc(N5C(=O)c6cccc7cccc5c67)cc4)c4ccccc43)[C@H]2C)cc1,0.685 (inactive),0.747,-0.962,-1.98 (inactive),0.143 (inactive),0.973 (inactive)

SMILES,composite z-score [1],composite z-score (XIP peptide (Xip251-270)),z-score [2],z-score [3],z-score [4],z-score [5]
CC(CO)N1C(=O)[C@@H]2[C@H]3C(=O)OCC=C[C@H]3OC23C=CCN(Cn2nnc4ccccc42)C(=O)[C@@H]13 (stereo partly specified),-0.0787 (inactive),-1.27,0.212,-3.47 (inactive),0.612 (inactive),0.424 (inactive)
C=CCNC(=O)[C@@H]1[C@H]2C(=O)O[C@H](c3ccccc3)[C@H](c3ccccc3)N2[C@H](c2ccc(O)cc2)[C@@]12C(=O)N(C(=O)OCCOC)c1ccc(C#CC3=CCCCC3)cc12,0.423 (inactive),0.672,0.608,-0.465 (inactive),-0.472 (inactive),-1.01 (inactive)
Cc1ccc(S[C@]2(C(=O)NCC(F)(F)F)CC(=O)N(Cc3cc(C(F)(F)F)cc(C(F)(F)F)c3)[C@@H]2c2ccc(CO)cc2)cc1,-0.491 (inactive),0.584,1.2,-1.71 (inactive),0.0254 (inactive),0.474 (inactive)
CC#CCO[Si](C#Cc1ccccc1)(C(C)C)C(C)C,0.0308 (inactive),-0.654,-0.916,-1.19 (inactive),0.988 (inactive),0.598 (inactive)
COCCOC(=O)N1C(=O)[C@@]2(c3ccccc31)[C@H](C(=O)NC[C@H](O)c1ccccc1)[C@H]1C(=O)O[C@H](c3ccccc3)[C@H](c3ccccc3)N1[C@@H]2c1ccc(O)cc1,0.26 (inactive),0.819,-1.02,-3.48 (inactive),0.326 (inactive),0.653 (inactive)
CC1CC/C=C\[C@H]2OC34C=CCN(c5ccc(Cl)cc5)C(=O)[C@H]3N(C(C)CO)C(=O)[C@]4(C)C2C(=O)O1 (stereo partly specified),-0.103 (inactive),-0.279,-0.111,-4.76 (inactive),0.558 (inactive),-0.11 (inactive)
CC(=O)NCCCC[C@@H]1NC(=O)[C@@H]2C[C@H](C(=O)NCCCCCN)[C@H](c3ccc(O)cc3)N2C1=O,0.0292 (inactive),0.891,-1.13,-3.21 (inactive),0.156 (inactive),0.317 (inactive)
CCCC1(C(=O)OC)C=C2C(=C(C)C(=O)C2C)CN1 (stereo unspecified),-1.06 (inactive),-0.527,0.43,-4.88 (inactive),0.779 (inactive),0.909 (inactive)
CCOC(=O)C[C@H]1[C@H](OC(=O)c2cc3ccccc3oc2=O)[C@@H](NC(=O)c2ccc3ccccc3n2)c2cc(OCCCO)ccc2N1C(=O)Cc1ccc(OC)cc1,-0.816 (inactive),0.71,-1.42,-3.15 (inactive),0.458 (inactive),-0.301 (inactive)
NC(=O)NCC#Cc1ccc2c(c1)[C@]1(C(=O)N2)[C@H](c2ccccc2OCCO)N2[C@H](c3ccccc3)[C@H](c3ccccc3)OC(=O)[C@H]2[C@@H]1C(=O)O,0.654 (inactive),0.418,-0.373,-7.04 (inactive),0.109 (inactive),0.239 (inactive)
Cc1cc(C)c(C(O)C2C=CC3C(=O)N(c4ccccc4)C(=O)C3N2Nc2ccccc2F)c(C)c1 (stereo unspecified),-0.121 (inactive),0.863,-0.286,-1.39 (inactive),0.153 (inactive),-0.0495 (inactive)
[N-]=[N+]=Nc1ccccc1C[C@]1(C(=O)N2CCOCC2)COC(c2ccc(OCCCO)cc2)=N1,0.373 (inactive),0.666,-2.03,-6.82 (inactive),-0.488 (inactive),-0.338 (inactive)
CC[C@@H]1C=C(C(=O)O)[C@H](c2ccc(C#N)cc2)N1S(=O)(=O)c1ccc(C)cc1,0.377 (inactive),-0.172,1.91,-4.62 (inactive),0.208 (inactive),-0.0106 (inactive)
CCCCNC(=O)c1ccc(C#CC(C)(C)C)c(OC(C)=O)c1,0.0374 (inactive),0.222,-1.74,-5.71 (inactive),0.13 (inactive),0.411 (inactive)
C=CC[C@H](OC(=O)Nc1ccc(SC)cc1)c1ccc(O)c2ccccc12,1.07 (inactive),0.728,-0.922,-1.35 (inactive),-0.0114 (inactive),0.142 (inactive)
Cc1ccccc1C(O)C1C=CC2C(=O)NC(=O)C2N1Nc1ccccn1 (stereo unspecified),0.132 (inactive),0.11,-0.461,-1.11 (inactive),-0.0651 (inactive),-0.681 (inactive)
CCCN1C(=O)[C@]2(Cc3ccccc31)N=C(c1ccc(OCCCO)cc1)O[C@@H]2c1ccccc1,-0.0074 (inactive),0.763,-2.32,-6.66 (inactive),0.0183 (inactive),0.825 (inactive)
O=C1NC(=O)C2C1C=CC(C(O)c1ccco1)N2Nc1ccc(Cl)cc1Cl (stereo unspecified),-0.101 (inactive),0.634,-0.461,-5.4 (inactive),0.54 (inactive),0.408 (inactive)

# — PubChem BioAssay
